Our source for the growth values is PubChem BioAssay (NCI).

The structures appear in SMILES notation. The panel holds about 83,000 compounds, 20% with a hit somewhere; the sample as a whole holds those more often.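 Step 1: grow cells in 96-well plates. Step 2: add test compound at a single concentration. Step 3: incubate 48 h. Step 4: record percent growth.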 Unmarked numbers belong to inactive results. Calls of active or inactive are those of the source. Rule for the calls: active = growth percent below 10; inactive = the rest.

Common to all, as to test: NCI-60 one-dose screen, 48 h (100 = growth as untreated, 0 = no growth, -100 = all killed)
The subject of one test is HCT-15 colon. As to conditions: 10 µM unless noted.
The next test relates to HT29 colon. As to conditions: 10 µM unless noted.
Another test has as its system SNB-19 CNS. Particulars: 10 µM unless noted.
In the next test the test system is U251 CNS. As to conditions: 10 µM unless noted.
Another test has as its system SK-MEL-5 melanoma. As to conditions: 10 µM unless noted.
A further test concerns UACC-62 melanoma. Particulars: 10 µM unless noted.
The next test has as its system LOX IMVI melanoma. Particulars: 10 µM unless noted.
A further test relates to SK-MEL-28 melanoma. As to conditions: 10 µM unless noted.
The subject of the next test is SK-MEL-2 melanoma. As to conditions: 10 µM unless noted.
The test system of a further test is EKVX NSCLC. As to conditions: 10 µM unless noted.
The test system of the next test is SN12C renal. As to conditions: 10 µM unless noted.
For the next test, the system named is UO-31 renal. As to conditions: 10 µM unless noted.
For a further test, the system named is TK-10 renal. As to conditions: 10 µM unless noted.
Another test has as its system ACHN renal. As to conditions: 10 µM unless noted.
The test system of the next test is CAKI-1 renal. As to conditions: 10 µM.
The test system of the next test is A498 renal. Particulars: 10 µM unless noted.
Another test has as its system CCRF-CEM leukemia. As to conditions: 10 µM unless noted.
The test system of a further test is MOLT-4 leukemia. Particulars: 10 µM unless noted.
In the next test the test system is PC-3 prostate. Particulars: 10 µM unless noted.

For `CCCCCCCCNC(=O)c1ccc(Cn2c(CCCC)nc3c(N)nc4ccccc4c32)cc1`, the growth was -55.8% (active) in the test on HCT-15 colon; -23% (active) in the test with HT29 colon; 14.9% in the test with SNB-19 CNS; -59% (active) in the test on U251 CNS; -96.8% (active) in the test with SK-MEL-5 melanoma; 23.4% with UACC-62 melanoma. Further, the growth in the test on LOX IMVI melanoma was -86.3% (active); in the test with SK-MEL-28 melanoma, -94% (active); in the test with SK-MEL-2 melanoma, 95.4%; with EKVX NSCLC, 62.8%; in the test on SN12C renal, -77.3% (active); with UO-31 renal, 11.8%. For the same molecule, the growth with TK-10 renal was 78.8%; in the test on ACHN renal it was 26.6%; with CAKI-1 renal, -1.97% (active); with A498 renal, 68%; with CCRF-CEM leukemia, -1.62% (active); in the test with MOLT-4 leukemia it was -7.07% (active).

`O=C(Nc1ccccc1)Nc1nc2ccc([N+](=O)[O-])cc2s1`: the growth with HCT-15 colon is 8.64% (active); with HT29 colon, 9.17% (active); in the test on SNB-19 CNS, 13.9%; with U251 CNS, 6.41% (active); with SK-MEL-5 melanoma, -46.5% (active); in the test on UACC-62 melanoma, 1.73% (active). In addition, the growth in the test on SK-MEL-28 melanoma was 20.2%; in the test with SK-MEL-2 melanoma it was -10.8% (active); in the test on EKVX NSCLC it was 8.64% (active); in the test with SN12C renal, 2.88% (active); in the test with UO-31 renal, 8.95% (active); in the test on TK-10 renal, 5.92% (active). In addition, the growth is 3.7% (active) with ACHN renal, 3.46% (active) in the test on CAKI-1 renal, 14.7% in the test on CCRF-CEM leukemia and 11.6% in the test with MOLT-4 leukemia.

Consider `COc1ccc(OC)c([C@H]2c3[nH]c4ccccc4c3C[C@H]3C(=O)N(CCCCCCC(=O)NO)CC(=O)N23)c1`, for which the growth was 99.5% in the test with HCT-15 colon; 87.6% with HT29 colon; 86.9% in the test on SNB-19 CNS; 81.1% in the test on U251 CNS; 86.8% with SK-MEL-5 melanoma; 53.1% in the test with UACC-62 melanoma. Besides, the growth with LOX IMVI melanoma is 15%; in the test on SK-MEL-28 melanoma it was 75.2%; in the test with SK-MEL-2 melanoma it was 86.6%; in the test on EKVX NSCLC, 93.1%; in the test with SN12C renal it was 84.9%; with UO-31 renal, 78.5%. The growth in the test on TK-10 renal is 101%; in the test with ACHN renal it was 94.2%; in the test on CAKI-1 renal, 78.4%; with A498 renal it was 102%; in the test on CCRF-CEM leukemia, 46.1%; in the test with MOLT-4 leukemia it was 63.2%.

As to `CCOC(=O)c1c(NCC(=O)Nc2cccc([N+](=O)[O-])c2)sc2c1CCCC2`, the growth with HCT-15 colon is -42.4% (active); with HT29 colon it was -71.5% (active); in the test on SNB-19 CNS, -17.3% (active); in the test with U251 CNS, -26.5% (active); in the test with PC-3 prostate, -34% (active); in the test with UACC-62 melanoma it was -90.3% (active). In addition, the growth in the test with LOX IMVI melanoma was -73% (active); with SK-MEL-28 melanoma, -80.2% (active); in the test with SK-MEL-2 melanoma, -43.2% (active); in the test with EKVX NSCLC, -22.7% (active); in the test on SN12C renal it was -28.9% (active); in the test on UO-31 renal it was -17.7% (active). Moreover, the growth in the test on TK-10 renal is -33.2% (active); in the test with ACHN renal, -60.9% (active); with CAKI-1 renal, -20.2% (active); in the test with CCRF-CEM leukemia, 8.8% (active); in the test with MOLT-4 leukemia, 5.22% (active).

On to `CN(c1ccc(F)cc1)S(=O)(=O)c1ccc(-c2cnc(C3CC3)o2)cc1`, for which the growth in the test with HCT-15 colon was 17.9%; with HT29 colon, 13.9%; with SNB-19 CNS it was 36.9%; in the test with U251 CNS, 23.3%; in the test on PC-3 prostate, 17.8%; in the test on SK-MEL-5 melanoma, 26.8%. Further, the growth with UACC-62 melanoma is 30.5%; with SK-MEL-28 melanoma, 56.7%; with SK-MEL-2 melanoma, 77.6%; in the test on EKVX NSCLC it was 46.9%; in the test on UO-31 renal it was 44.5%; in the test on TK-10 renal, 91.9%. Besides, the growth in the test with ACHN renal was 43%; in the test on CAKI-1 renal, 39%; with CCRF-CEM leukemia, 16.4%; in the test with MOLT-4 leukemia, 25.6%.

For the molecule `COc1ccc(/C=C/C(=O)c2nnn(-c3ccc(C(=O)O)cc3)c2C)cc1OC`, the growth with HCT-15 colon is 89.6%; with HT29 colon it was 102%; in the test on SNB-19 CNS, 96.3%; in the test with U251 CNS it was 93.8%; in the test on PC-3 prostate, 97.7%; in the test with SK-MEL-5 melanoma, 103%. The growth in the test with UACC-62 melanoma was 90.3%; in the test with LOX IMVI melanoma, 76.2%; in the test on SK-MEL-28 melanoma, 107%; in the test with SK-MEL-2 melanoma, 101%; with EKVX NSCLC it was 93.9%; in the test with UO-31 renal, 79.3%. Moreover, the growth is 113% with TK-10 renal; 91.4% in the test on ACHN renal; 95.9% in the test on CAKI-1 renal; 87.7% in the test on CCRF-CEM leukemia; 97.7% with MOLT-4 leukemia.

For the molecule `Cc1csc(Nc2cccc(Nc3nc(C)cs3)c2)n1`, the growth is 79.1% in the test with HCT-15 colon; 105% in the test with HT29 colon; 82.3% with SNB-19 CNS; 83.3% in the test on U251 CNS; 77.1% in the test on PC-3 prostate; 44.9% in the test on SK-MEL-5 melanoma. Besides, the growth with UACC-62 melanoma is 66.9%; in the test with LOX IMVI melanoma it was 74.5%; in the test on SK-MEL-28 melanoma it was 84.3%; in the test on EKVX NSCLC it was 61.4%; with UO-31 renal, 67.1%; with TK-10 renal, 101%. The growth in the test with ACHN renal is 75.4%; in the test on CAKI-1 renal, 78.1%; in the test with A498 renal it was 47.3%; in the test on MOLT-4 leukemia, 70.8%.

As to `COc1ccc([C@H]2[C@H](O)C(=O)N2c2cc(OC)c(OC)c(OC)c2)cc1O`, the growth in the test on HCT-15 colon is 1.4% (active); in the test on HT29 colon, -18.4% (active); in the test on SNB-19 CNS it was 29%; in the test with U251 CNS, 1.09% (active); in the test on PC-3 prostate, 8.59% (active); in the test on SK-MEL-5 melanoma it was 0.345% (active). In addition, the growth was 27.9% in the test with UACC-62 melanoma; 17.1% with LOX IMVI melanoma; 62% in the test with SK-MEL-28 melanoma; 51.2% in the test with EKVX NSCLC; 24.6% in the test with SN12C renal; 32.6% in the test with UO-31 renal. The growth is 28.1% in the test with ACHN renal, 28.9% with CAKI-1 renal, -16% (active) in the test with A498 renal and 16.1% in the test with CCRF-CEM leukemia.

In the case of `Oc1ccc(CSc2nnc(-c3ccncc3)o2)c2cccnc12`, the growth was 23% in the test with HCT-15 colon; 20.7% with HT29 colon; 17.6% in the test with SNB-19 CNS; 15.8% in the test with U251 CNS; 12.7% in the test with PC-3 prostate; -51.3% (active) in the test with SK-MEL-5 melanoma. Besides, the growth was 18.2% with UACC-62 melanoma; 21.4% in the test with LOX IMVI melanoma; 39.7% in the test on SK-MEL-28 melanoma; 8.88% (active) in the test with SK-MEL-2 melanoma; 47.6% in the test on EKVX NSCLC; 12.4% in the test on UO-31 renal. Besides, the growth in the test on TK-10 renal is 34.6%; with ACHN renal, 40.5%; with CAKI-1 renal, 7.09% (active); in the test on A498 renal, 9.33% (active); in the test on CCRF-CEM leukemia, 26%; in the test on MOLT-4 leukemia, 25.7%.
